# From the supplement of paper PMC8269313
# Structures can show the parent of a compound that is named as a salt.
# Test system: 4T1
# Experiment: % inhibition of 4T1 cell number vs DMSO control; higher = stronger growth inhibition
# Conditions: 1 µM, 3 days
# Outline: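 4T1-H2B-GFP mouse breast cancer cells (3000 per well, 2% FBS medium) were seeded in 96-well imaging plates on plastic, denuded lung or mCAF1 fibroblast-derived matrix, Matrigel (15 μg/mL) or 0.2% gelatin; edge wells were left unused. After 16 h, kinase inhibitors were added at 1 μM final for 3 days. Plates were formalin-fixed, DAPI-stained and imaged on an INCell Analyzer 2200, and GFP-positive nuclei were counted. Percent inhibition of cell number was calculated relative to DMSO control.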
# [1] = substrate: lung fibroblast-derived matrix
# [2] = substrate: mCAF1 fibroblast-derived matrix
SMILES,% inhibition of 4T1 cell number (substrate: Matrigel) [%],% inhibition of 4T1 cell number (substrate: gelatin) [%],% inhibition of 4T1 cell number [1] [%],% inhibition of 4T1 cell number [2] [%],% inhibition of 4T1 cell number (substrate: plastic) [%]
Nc1nc(Nc2ccc(S(N)(=O)=O)cc2)nn1C(=S)Nc1c(F)cccc1F [Cdk1/2 Inhibitor III],90.1,90,1.23,97.8,95.5
CCN(CC)CCCCN1c2ccccc2Oc2ccc(Cl)cc21 [Akt Inhibitor X],72.7,46.6,-2.93,-26.9,40
NC(=O)Nc1sc(-c2ccccc2)cc1C(N)=O [IKK-2 Inhibitor VI],-32,-1.17,-16,28.5,-60
c1ccc(-c2cnc(Nc3ccc(OCCN4CCCC4)cc3)s2)cc1 [Flt-3 Inhibitor III],95.2,88.5,5.06,65.3,72.6
"CCC(CO)Nc1nc(NCc2ccccc2)c2ncn(C(C)C)c2n1 [Roscovitine, (S)-Isomer]",-4.8,59.2,1.55,29.4,-6.54
COc1cc(OC)c(C=C2C(=O)Nc3ccccc32)c(OC)c1,85.7,85.1,86.7,84.2,70.1
O=C(Nc1cc(C(F)(F)F)cc(C(F)(F)F)c1)c1cc(Cl)ccc1O [IKK-2 Inhibitor V],91.1,90.6,80.7,82.9,94.5
O=C(c1ccccc1)c1ccc(N2CCOCC2)cc1O [DNA-PK Inhibitor V],58,77.4,-6.09,54.5,92.7
Cc1nc2cc3nc(-c4cccs4)cnc3cc2n1C,47.1,-31.4,-7.74,-22.1,37.6
O=[N+]([O-])c1ccc(-c2nc(-c3ccc(F)cc3)c(-c3ccncc3)[nH]2)cc1,-4.18,12,-11.4,26.1,-60.5
O=c1c2ccccc2[nH]c(=S)n1CCN1CCC(=C(c2ccc(F)cc2)c2ccc(F)cc2)CC1 [Diacylglycerol Kinase Inhibitor II],8.29,-29.1,-1.99,-11,-33.4
Cc1cc(Nc2nc(-c3ccccc3)nc3ccccc23)n[nH]1 [GSK-3 Inhibitor XIII],-21.7,-25.8,-19,62.3,-14.5
CC[C@H](CO)Nc1nc(NCc2ccccc2)c2ncn(C(C)C)c2n1 [Roscovitine],-1.22,53.1,-2.74,3.56,-18.8
Nc1ccc(-c2cccc3c(=O)cc(N4CCOCC4)oc23)cc1,-40.7,-16.5,-12,28.6,-60.7
O=C1NCCc2[nH]c(-c3ccnc(-c4cnc5ccccc5c4)c3)cc21 [MK-2 Inhibitor III],-42.1,-5.86,-4.6,4.98,-48.3
Cc1ccc(NC2=CC(=O)c3sc(C)nc3C2=O)cc1 [Cdk4 Inhibitor III],-14.1,30.5,99.5,12.4,-21.1
O=C1Cc2c([nH]c3ccc(Br)cc23)-c2ccccc2N1 [Kenpaullone],-24.2,-0.528,23.3,25.6,-48.1
O=C1Nc2ccc(Br)cc2/C1=C/c1cc2c([nH]1)CCCC2 [VEGF Receptor 2 Kinase Inhibitor II],16.3,-22.2,-11.9,-141,8.31
"CC(C)n1cnc2c(NCc3ccccc3O)nc(NCCCO)nc21 [Cdk Inhibitor, p35]",20.1,13.4,-6.35,-51.8,14.9
O=C(Nc1cccc(Nc2nccc(Nc3cccc(C(F)(F)F)c3)n2)c1)C1CC1 [Aurora Kinase Inhibitor III],54.8,74.5,97.8,15,63.6
CN1C(=O)C(c2c[nH]c3ccccc23)=C(c2c[nH]c3ccccc23)C1=O [Bisindolylmaleimide V],82.1,67,-9.51,-40.4,50.7
O=C(O)c1ccc2c3c1cccc3c(=O)n1c3ccccc3nc21,30.6,44.3,-11.4,31.2,32.2
CSc1nc(-c2ccnc(NC(C)c3ccccc3)c2)c(-c2ccc(F)cc2)[nH]1 (stereo not given) [p38 MAP Kinase Inhibitor III],-9.55,-7.6,10.6,23.1,-65
CC(C)(C)c1nc2c3cc[nH]c(=O)c3c3cc(F)ccc3c2[nH]1 [JAK Inhibitor I],-23.5,-101,-5.54,20.7,-71.6
CC[n+]1c(/C=C/N(C)c2ccccc2)n(-c2ccccc2)c2ccc(-c3nc4ccccc4s3)cc21 [Akt Inhibitor IV],53.2,56.7,-4.76,92.1,78.2
O=C1NC(=O)C(c2c[nH]c3ccccc23)=C1c1c[nH]c2ccccc12 [Bisindolylmaleimide IV],24.5,-65.7,47.8,17.1,-20.6
COc1ccc2nc3n[nH]c(C)c3c(NCCOCCO)c2c1,28.3,44.2,1.01,-1.22,23.2

SMILES,% inhibition of 4T1 cell number (substrate: Matrigel) [%],% inhibition of 4T1 cell number (substrate: gelatin) [%],% inhibition of 4T1 cell number [1] [%],% inhibition of 4T1 cell number [2] [%],% inhibition of 4T1 cell number (substrate: plastic) [%]
"Cn1nc2c3c(cccc31)C(=O)c1ccccc1-2 [JNK Inhibitor, Negative Control]",-37.2,-36.9,0.304,24.3,-59.1
COc1cc2ncnc(Nc3ccc(Oc4ccccc4)cc3)c2cc1OC [Src Kinase Inhibitor I],-19.5,-6.86,-13.5,32.6,-35.4
O=C(Nc1ccncc1)Nc1c(Cl)cc(Cl)cc1Cl [Rho Kinase Inhibitor II],-9.94,-2.18,-4.7,-19.5,-18.6
COc1cc2ncnc(N3CCN(C(=O)Nc4ccc(Oc5ccccc5)cc4)CC3)c2cc1OC [PDGF Receptor Tyrosine Kinase Inhibitor III],-4.76,-15.1,-1.37,49.3,-34.7
CC(C)n1cnc2c(NCc3ccccc3)nc(NCCCO)nc21 [Bohemine],16.5,13,0.282,-0.566,-30.7
O=c1cc(N2CCOCC2)oc2c1ccc1ccccc12 [DNA-PK Inhibitor II],9.66,-23.4,34.1,-9.82,-13
Cc1ccc(S(=O)(=O)/C=C/C#N)cc1,18.5,38.2,-8.23,-0.662,5.77
O=C(Nc1ccc(-c2cn[nH]c2)cc1)C1COc2ccccc2O1 (stereo not given) [Rho Kinase Inhibitor V],-9.35,14.6,-8.88,7.12,-3.09
O=C(c1cc2cc(O)ccc2[nH]1)c1cc2cc(O)ccc2[nH]1 [Flt-3 Inhibitor II],13.9,26.6,23.8,22.7,-36.1
COc1cc2ncnc(Nc3ccc(NC(=O)c4ccccc4)cc3)c2cc1OC [Aurora Kinase Inhibitor II],50.4,37.2,-20.1,-30.6,35.8
Cn1cc(C2=C(c3cn(CCCSC(=N)N)c4ccccc34)C(=O)NC2=O)c2ccccc21,-9.32,35.1,-2.42,48.6,-25.7
N#Cc1c(NC(=O)c2cccc3ccccc23)sc2c1CCCC2 [JNK Inhibitor IX],92,92.5,2.5,90.8,86.4
COc1ccc(CNC(=O)Nc2ncc([N+](=O)[O-])s2)cc1 [GSK-3b Inhibitor VIII],-53.9,19.6,27.8,24.4,-62.1
CN[C@@H]1C[C@H]2O[C@@](C)([C@@H]1OC)n1c3ccccc3c3c4c(c5c6ccccc6n2c5c31)C(=O)N[C@H]4O,99.4,99.2,14.1,88.8,95.5
c1nc2c(NC3CCCCC3)nc(Nc3ccc(N4CCOCC4)cc3)nc2[nH]1 [Reversine],91,89.5,7.75,85.6,63.1
COc1ccc(Cl)cc1NC(=O)Nc1cc(C)nc2ccccc12 [IGF-1R Inhibitor II],-4.34,-99,-3.14,-1.23,-44.3
O=C1NC(=O)/C(=C/c2ccc3c(c2)OC(F)(F)O3)S1 [PI 3-Kg Inhibitor II],27.2,11.1,39.7,5.87,37.8
Brc1c(Br)c(Br)c2n[nH]nc2c1Br [Casein Kinase II Inhibitor I],49.8,40.2,1.56,-30.6,39.4
"COc1cc(SC)ccc1C(=O)N1CCC(Cc2ccccc2)CC1 [p38 MAP Kinase Inhibitor VI, JX401]",-31.1,8.59,-4.09,17,-66.3
Nc1n[nH]c(N)c1N=Nc1ccc(O)cc1 [Cdk9 Inhibitor II],11,10.5,-8.89,-4.98,12
CC(=O)c1ccc(N2CCOCC2)cc1O [DNA-PK Inhibitor III],0.894,-13.7,-5.23,-5.96,-24.1
"NCCCn1cc(C2=C(c3c[nH]c4ccccc34)C(=O)NC2=O)c2ccccc21 [Bisindolylmaleimide III, Hydrochloride]",50.6,46.1,12.7,-60.9,37.2
Cn1cnc2cc3c(Nc4cccc(Br)c4)ncnc3cc21,5.46,-49.9,-0.216,-36.5,-21.9
CCN(CC)CCNC(=O)c1c(C)[nH]c(/C=C2\C(=O)Nc3ccc(Cl)cc32)c1C,62.3,70,-10.6,52.4,74.3
COc1ccc(OC)c2c(=S)c3ccccc3[nH]c12,-8.48,-7.36,-13.6,4.29,-67
"CNCCNS(=O)(=O)c1cccc2cnccc12 [H-8, Dihydrochloride]",-17.7,25.7,-6.96,30.5,-63
"CCCCc1c(-c2ccc(OC)cc2)[nH]c2nccnc12 [Aloisine, RP106]",39.6,41.7,-14.4,-9.32,46.9
